Experimental data published in PubChem BioAssay (NCI).
The panel holds about 83,000 compounds, 20% with a hit somewhere; the sample as a whole holds those more often.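 Testing used 96-well plates and a 48-hour single-concentration exposure. Example: -40 means 40% of the starting cells died.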 A number with no mark means an inactive call. Activity calls are given as the source filed them. Rule for the calls: active = growth percent below 10; inactive = the rest.

What was measured:
Assay in all cases: NCI-60 one-dose screen, 48 h (100 = growth as untreated, 0 = no growth, -100 = all killed)
Conditions in all cases: 10 µM unless noted
DU-145 prostate = system: DU-145 prostate
K-562 leukemia = system: K-562 leukemia
MALME-3M melanoma = system: MALME-3M melanoma
MDA-MB-231 breast = system: MDA-MB-231 breast
RXF 393 renal = system: RXF 393 renal
SF-268 CNS = system: SF-268 CNS
SF-295 CNS = system: SF-295 CNS
SF-539 CNS = system: SF-539 CNS
UACC-257 melanoma = system: UACC-257 melanoma
M14 melanoma = system: M14 melanoma
HCT-15 colon = system: HCT-15 colon
HT29 colon = system: HT29 colon
SNB-75 CNS = system: SNB-75 CNS
SNB-19 CNS = system: SNB-19 CNS
U251 CNS = system: U251 CNS
PC-3 prostate = system: PC-3 prostate
SK-MEL-5 melanoma = system: SK-MEL-5 melanoma
UACC-62 melanoma = system: UACC-62 melanoma
LOX IMVI melanoma = system: LOX IMVI melanoma
SK-MEL-28 melanoma = system: SK-MEL-28 melanoma

Structure (SMILES)	growth (DU-145 prostate)	growth (K-562 leukemia)	growth (MALME-3M melanoma)	growth (MDA-MB-231 breast)	growth (RXF 393 renal)	growth (SF-268 CNS)	growth (SF-295 CNS)	growth (SF-539 CNS)	growth (UACC-257 melanoma)	growth (M14 melanoma)	growth (HCT-15 colon)	growth (HT29 colon)	growth (SNB-75 CNS)	growth (SNB-19 CNS)	growth (U251 CNS)	growth (PC-3 prostate)	growth (SK-MEL-5 melanoma)	growth (UACC-62 melanoma)	growth (LOX IMVI melanoma)	growth (SK-MEL-28 melanoma)
Cc1cc(NS(=O)(=O)c2ccc(NC(=O)COc3ccc(-c4cc5ccccc5[nH]4)cc3)cc2)no1	18.5%	6.89% (active)	47.6%	18.9%	-24.6% (active)	27.3%	8.98% (active)	6.2% (active)	56.9%	-15.4% (active)	24.7%	12.3%	-12.2% (active)	29.6%	20.8%	13.3%	12.4%	31.4%	4.54% (active)	
CCCN1CCN(c2ccc3nc(-c4ccc5nc(-c6ccc(C(F)(F)F)cc6)[nH]c5c4)[nH]c3c2)CC1	-95.3% (active)	-51.4% (active)	-64.7% (active)	-86.9% (active)	-70.4% (active)	-70.2% (active)	-58.4% (active)	-94.6% (active)	96.5%	-59% (active)	-55.1% (active)	-44% (active)	32.5%	-93.8% (active)	-82.2% (active)	-68% (active)	37.2%	72.9%	-92.9% (active)	
Clc1ccc(Nc2nc(Nc3ccccc3)nc(Nc3ccc(-c4cc(-c5ccc(Cl)cc5)on4)cc3)n2)cc1	32.6%	40.2%	64.5%	60.5%	74.6%	61.7%	54%	54.2%	70.1%	41.4%	43.1%	-2.96% (active)	16.6%	76.7%	48.5%	46.1%	86%	53.3%	32.5%	77.7%
CCCCc1ccc(C(O)(CCN2CC3CCC(CC3)C2)c2ccccc2)cc1 (stereo unspecified)	99.8%	75.2%	95.7%	99.1%	96.2%	97.1%	102%	101%	95.2%	91.7%	65.7%	68.8%	116%	108%	83.3%	94.3%	101%	108%	103%	102%
COC(=O)CCC(=O)c1ccccc1	106%	96.9%	158%	111%	139%	107%	91.8%	99.9%	106%	103%	102%	105%	117%	102%	100%	117%	130%	104%		
CCCCCn1c(=N)n(CC(O)COc2cccc(C)c2)c2ccccc21 (stereo unspecified)	10.4%	6.52% (active)	-6.7% (active)	22.8%	15.5%	25.6%	-27.4% (active)	-14.7% (active)	-19.6% (active)	15.9%	11.1%	72.7%	2.13% (active)	20%	1.64% (active)	7.46% (active)	-73.3% (active)	25.7%	13.7%	
CCN(CC)c1ccc(/C=C(\C#N)c2cc3ccccc3[nH]2)cc1	74.1%	14.2%	71.7%	48.6%	94%	71.8%	46.9%	58.3%	81.5%	29.6%	29.7%	13.7%	55.2%	72.9%	41.7%	77%	52.1%	64%	29.7%	67.1%
COc1ccc(-c2cc(=O)oc3c4c(ccc23)OCN(Cc2ccc(F)cc2)C4)cc1	73.4%	24.3%	77.1%	58.9%	57%	82%	27.3%	74.7%	39.6%	54.6%	64.3%	42.4%	69.7%	72.2%	59%	54.9%	3.99% (active)	61.6%	73%	
COc1cc(C(=O)/C=C/c2c(-c3cccs3)nc3sccn23)cc(OC)c1OC	3.28% (active)	15.4%	34.8%	7.07% (active)	-20.7% (active)	17.7%	-35.8% (active)	-27.6% (active)	5.19% (active)	7.73% (active)	-36.7% (active)	-13.8% (active)	-27.7% (active)	14.4%	0.929% (active)	7.06% (active)	-37.9% (active)	-56.4% (active)	-68.5% (active)	16.5%
Cc1oc2c(c1C(=O)N1CC[C@@H](N)C1)C(=O)c1c(c(O)c3ccccc3c1O)C2=O	24%	3.82% (active)	53.2%	35.2%	48.9%	16%	29.9%	46.9%	74.8%	38.8%	20.7%	11.3%	31.8%	40%	23.8%	10.9%	42.7%	55.2%	24.9%	
C=C1CC[C@@H]2[C@@](C)(CCC[C@]2(C)C(=O)O)[C@@H]1CC[C@H](CO)CCO	112%	106%	93.8%	105%	118%	99.8%	103%	105%	109%	102%	108%	104%	94.8%	101%	102%	99.7%	112%	99.2%	99.1%	105%
c1ccc(-c2n(Cc3ccc4ccccc4n3)c3ccccc3[n+]2Cc2ccc3ccccc3n2)cc1	17.5%	2.99% (active)	-24.6% (active)	-13.1% (active)	-4.06% (active)	5.9% (active)	-9.19% (active)	7.88% (active)	-2.75% (active)	-14.9% (active)	47.9%	0.506% (active)	-21.5% (active)	10.6%	12.1%	5.27% (active)	-95.9% (active)	-45% (active)	-75.8% (active)	-4.75% (active)
O=C1NC(=O)C2(CCCC2C(=O)O)N1 (stereo unspecified)	120%	98%	140%	105%	117%	109%	99.8%	101%	86.7%	106%	99.1%	108%	83.4%	106%	96.7%	92.6%	110%	103%	91.1%	110%
Cc1ccc(S(=O)(=O)N2CCc3ccc(O)c4c3C2Cc2ccc3c(c2-4)OCO3)cc1 (stereo unspecified)	10.3%	15.1%	61.8%	6.15% (active)	0.195% (active)	37.2%	14.3%	3.96% (active)	45.6%	5.43% (active)	30.6%	52.3%	5.09% (active)	52.3%	12.7%	26.8%	25.9%	22.1%	35.6%	
CC1SC(c2cccc(Oc3ccccc3)c2)N(CCc2cccs2)C1=O (stereo unspecified)	-6.09% (active)	9.44% (active)	-72.7% (active)	-47.5% (active)	-90.6% (active)	-5.54% (active)	-35.6% (active)	-82.3% (active)	-45.1% (active)	-74% (active)	-16.3% (active)	-24.7% (active)	-11.7% (active)	11.9%	-25.7% (active)	2.18% (active)	-100% (active)	-71.1% (active)	-100% (active)	-57% (active)
Cl.Fc1c[c-]c(-c2ccccn2)c(F)c1.[Pt].c1ccc([PH+](CC[PH+](c2ccccc2)c2ccccc2)c2ccccc2)cc1	-99.6% (active)	-11.4% (active)	-87.2% (active)	-74.2% (active)	-84.4% (active)	-57.7% (active)	-88% (active)	-94.6% (active)	-59.1% (active)	-84.7% (active)	-76.2% (active)	-73.5% (active)	-94.2% (active)	-76.4% (active)	-62.2% (active)	-70.1% (active)	-99.3% (active)	-81% (active)	-82.4% (active)	
